Experimental data from the supplement of paper PMC7411640.
Where a name gives a salt, the structure may show the parent alone.

system: MDA-MB-468; assay: phospho-S6 immunofluorescence (DAPI-normalised), per-plate z-score; higher = higher phospho-S6 signal (less pathway suppression); details: co-treatment: vehicle; 24 h
Method: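 GPCR-targeted compound library (MedChemExpress HY-L006) tested on MDA-MB-468 PTEN-null TNBC cells in 384-well plates at 0.1, 1 or 10 uM, combined with vehicle, GDC0941 450 nM or lapatinib 1 uM, for 24 h. Phospho-S6 (S240/244) immunofluorescence normalised to DAPI and expressed as a per-plate z-score; values are the mean of biological triplicates.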

In order of rising “phospho-S6 immunofluorescence (z-score)” value:
1. CC(ONC(=O)c1cc(C(F)(F)F)cc(C(F)(F)F)c1)C(=O)Nc1ccc(Cl)cc1 (centres undefined) (compound 10 µM)  -2.5
2. Cc1cc2c(cc1Cl)N(C(=O)Nc1ccc(Oc3cccnc3C)nc1)CC2 (compound 10 µM)  -1.44
3. Clc1ccc(Cn2c(CN3CCCC3)nc3ccccc32)cc1 [Clemizole (hydrochloride)] (compound 10 µM)  -1.37
4. O=c1n(CCCN2CCN(c3cccc(Cl)c3)CC2)nc2ccccn12 [Trazodone (hydrochloride)] (compound 10 µM)  -0.51
5. CC(C)N(CCCCOCC(=O)NS(C)(=O)=O)c1cnc(-c2ccccc2)c(-c2ccccc2)n1 (compound 10 µM)  -0.38
6. N=C(N)NCCC[C@H](NC(=O)[C@H](Cc1ccccc1)NC(=O)[C@@H]1CCCN1C(=O)[C@H](CO)NC(=O)[C@H](Cc1ccccc1)NC(=O)CNC(=O)[C@@H]1CCCN1C(=O)[C@@H]1CCCN1C(=O)[C@@H](N)CCCNC(=N)N)C(=O)O [Bradykinin] (compound 10 µM)  -0.36
7. Cc1cc(OCCCS(C)(=O)=O)cc(C)c1-c1cccc(COc2ccc3c(c2)OC[C@H]3CC(=O)O)c1 (compound 10 µM)  -0.32
8. Cc1ccccc1C(=O)Nc1ccc(C(=O)N2CCCC(O)c3cc(Cl)ccc32)c(C)c1 (centres undefined) [Tolvaptan] (compound 10 µM)  -0.25
9. COc1cc2nc(N(C)CCCNC(=O)C3CCCO3)nc(N)c2cc1OC (centres undefined) [Alfuzosin] (compound 10 µM)  -0.19
10. CCNC(=O)[C@H]1O[C@@H](n2cnc3c(N)nc(NCCc4ccc(CCC(=O)O)cc4)nc32)[C@H](O)[C@@H]1O (compound 10 µM)  -0.14
11. CCCCc1nc(C)c(CC(=S)N(C)C)c(=O)n1Cc1ccc(-c2ccccc2-c2nnn[nH]2)cc1 [Fimasartan] (compound 10 µM)  -0.04
12. O=C(O)Cn1c2c(c3cc(F)ccc31)CN(C(=O)c1cccc3ccccc13)CC2 [Setipiprant] (compound 10 µM)  -0.03
13. CCNC1(C(N)=O)CCN(c2ncnc3c2nc(-c2ccccc2Cl)n3-c2ccc(Cl)cc2)CC1 [Otenabant] (compound 10 µM)  -0.02
14. CC#C[C@]1(O)CC[C@H]2[C@@H]3CCC4=CC(=O)CCC4=C3[C@@H](c3ccc(N(C)C)cc3)C[C@@]21C [Mifepristone] (compound 10 µM)  -0.01
15. CC(C)C[C@H](NC(=O)CNC(=O)[C@H](Cc1ccc(O)cc1)NC(=O)[C@H](CO)NC(=O)[C@H](Cc1c[nH]c2ccccc12)NC(=O)[C@H](Cc1cnc[nH]1)NC(=O)[C@@H]1CCC(=O)N1)C(=O)N[C@@H](CCCNC(=N)N)C(=O)N1CCC[C@H]1C(=O)NCC(N)=O [Gonadorelin (acetate)] (compound 10 µM)  0.07
16. O=C1CCC(c2ccccc2)(C2CCN(Cc3ccccc3)CC2)C(=O)N1 (centres undefined) [Benzetimide (hydrochloride)] (compound 10 µM)  0.11
17. CCN(CC)Cc1ccc(C(=O)N(CCc2ccccc2OC)[C@@H]2CCNC2)cc1 (compound 10 µM)  0.12
18. CCCCC(=O)N(Cc1ccc(-c2ccccc2-c2nnn[nH]2)cc1)[C@H](C(=O)O)C(C)C [Valsartan] (compound 10 µM)  0.13
19. CCc1cc(/C(C)=N/OCc2ccc(C3CCCCC3)c(C(F)(F)F)c2)ccc1CN1CC(C(=O)O)C1 [Siponimod] (compound 10 µM)  0.15
20. COc1cc2nc(N3CCN(C(=O)c4ccco4)CC3)nc(N)c2cc1OC [Prazosin (hydrochloride)] (compound 10 µM)  0.24
21. CCc1c(C(=O)NCCc2ccc(N3CCCCC3)cc2)[nH]c2ccc(Cl)cc12 (compound 10 µM)  0.27
22. CCC(=O)NC[C@@H]1C[C@H]1c1cccc2c1CCO2 [Tasimelteon] (compound 10 µM)  0.27
23. CCCN[C@@H]1CCc2nc(N)sc2C1 [Dexpramipexole (dihydrochloride)] (compound 10 µM)  0.4
24. Cc1ccc(OCC(O)C(C)NC(C)C)c2c1CCC2 (centres undefined) [ICI 118,551 (hydrochloride)] (compound 10 µM)  0.46
25. O=c1ccccn1CC1(O)CCN(Cc2ccccc2)CC1 (compound 10 µM)  0.48
26. OCc1ccc(-c2nn(Cc3ccccc3)c3ccccc23)o1 [Lificiguat] (compound 10 µM)  0.54
27. Cc1noc(NS(=O)(=O)c2ccc(N)cc2)c1C [Sulfisoxazole] (compound 10 µM)  0.55
28. Nc1nc(CC(=O)Nc2ccc(CCNC[C@H](O)c3ccccc3)cc2)cs1 [Mirabegron] (compound 10 µM)  0.56
29. CN(C)CCOC(C)(c1ccccc1)c1ccccn1 (centres undefined) [Doxylamine (succinate)] (compound 10 µM)  0.58
30. Cn1c(=O)c2nc[nH]c2n(C)c1=O [Theophylline] (compound 10 µM)  0.71
31. OCC1OC(n2cnc3c(NCCc4ccccc4)ncnc32)C(O)C1O (centres undefined) [N6-(2-Phenylethyl)adenosine] (compound 10 µM)  0.72
32. N=C(N)NCCCCN [Agmatine (sulfate)] (compound 10 µM)  0.73
33. CC(C)(C)NCC(O)c1ccc(O)c(CO)c1 (centres undefined) [Salbutamol (hemisulfate)] (compound 10 µM)  0.8
34. CC(=O)[C@H]1CC[C@H]2[C@@H]3CC=C4C[C@@H](O)CC[C@]4(C)[C@H]3CC[C@]12C [Pregnenolone] (compound 10 µM)  0.85
35. CCCCCCCCOc1ccccc1C(=O)Nc1ccc(C(=O)OCC[N+](C)(CC)CC)cc1 [Otilonium (bromide)] (compound 10 µM)  0.94
36. OC[C@H]1O[C@@H](n2cnc3c(N[C@@H]4CCc5ccccc54)ncnc32)[C@H](O)[C@@H]1O (compound 10 µM)  1.18
37. CC(C)(O)c1ccccc1CC[C@@H](SCC1(CC(=O)O)CC1)c1cccc(/C=C/c2ccc3ccc(Cl)cc3n2)c1 [Montelukast (sodium)] (compound 10 µM)  1.39
38. CN1CCC[C@@H]1CCO[C@](C)(c1ccccc1)c1ccc(Cl)cc1 [Clemastine (fumarate)] (compound 10 µM)  1.46
39. CN1CCN2c3ccccc3Cc3ccccc3C2C1 (centres undefined) [Mianserin (hydrochloride)] (compound 10 µM)  1.67
